# Epigenetic reg: regulators of epigenetic silencing causing reporter derepression in mouse cells. murine LDR cells, GFP reporter derepression, 30 h. Potency, µM (doses to about 53.9 µM), hits mostly activators. actives 0.2% (n = 280,000); further: nearly all actives have a fitted effect of over 60% in size
#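 Reporter derepression read as number of fluorescent GFP-positive objects, 20-120 um in size, counted by laser-scanning cytometer. Mouse LDR line with an epigenetically silenced CMV-GFP locus; compound incubation 30 h, 37 C.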
# PINK1 expr mod: PINK1 expression modulation | Potency, µM (doses to about 76.6 µM), usual class: activators | PINK1 immunofluorescence, high-content cytometry, 24 h | AID 624263 | actives 0.2% (n = 410,000); active means well fitted activation curve with a large enough effect; inconclusive means small, poorly fitted or top-dose-only effect; cell line not stated here; further: nearly all actives have a fitted effect of over 65% in size
#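 A stable cell line was treated with compounds at 5 concentrations for 24 hours, with CCCP as control. PINK1 levels and mitochondrial localization were measured by immunofluorescence with mitochondrial, cell and nuclear markers after fixation, read by laser-scanning cytometry.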
# Gal4-VP16 FLuc: counter-screen for ROR gamma inhibitors: Gal4-VP16 reporter. Drosophila S2 Gal4-VP16 UAS-luciferase, luminescence, 20 h. Potency, µM (highest dose often 53.6 µM), usual class: inhibitors. actives 3.5% (n = 310,000). AID 2546;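 further: Gal4-VP16 expression switched on by copper sulfate through the metallothionein promoter; nearly all actives have a fitted effect of over 50% in size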
# ClpP mod: qHTS Assay for Activators of ClpP | actives 1.9% (n = 340,000) | purified B. subtilis ClpP, FRET peptide cleavage, 20 min | Potency, µM (highest dose often 57.5 µM); active means well fitted falling curve with a large enough effect; inconclusive means small, poorly fitted or top-dose-only effect; inactive means no such curve, though single readings can be large or run the other way; further: the source files actives as falling curves though it sought activators and does not explain the sign; nearly all actives have a fitted effect of over 65% in size
# Target sequence (P80244 whole entry, looked up): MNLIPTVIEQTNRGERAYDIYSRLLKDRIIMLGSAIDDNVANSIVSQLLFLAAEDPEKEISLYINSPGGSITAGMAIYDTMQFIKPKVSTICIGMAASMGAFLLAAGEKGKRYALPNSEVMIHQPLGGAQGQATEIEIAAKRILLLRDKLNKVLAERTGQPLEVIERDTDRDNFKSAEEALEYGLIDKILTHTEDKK
#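 ClpP 10 microg/mL final, pH 8 Tris/KCl buffer with BSA, glycerol, Tween-20; compound pinned in; FRET-FV substrate; RT 20 min; Ex320/Em430; ΔFRET vs ADEP 5.8 microM, DMSO, no enzyme.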
# RORgamma inh: ROR gamma (mouse) transcription inhibition; P51450; Drosophila S2 Gal4-RORgamma UAS-luciferase reporter, 20 h; Potency, µM (series often up to 53.6 µM), usual class: inhibitors; actives 5.4% (n = 310,000); AID 2551; further: nearly all actives have a fitted effect of over 60% in size
# Target sequence (P51450 whole entry, looked up, the tested form may be a part): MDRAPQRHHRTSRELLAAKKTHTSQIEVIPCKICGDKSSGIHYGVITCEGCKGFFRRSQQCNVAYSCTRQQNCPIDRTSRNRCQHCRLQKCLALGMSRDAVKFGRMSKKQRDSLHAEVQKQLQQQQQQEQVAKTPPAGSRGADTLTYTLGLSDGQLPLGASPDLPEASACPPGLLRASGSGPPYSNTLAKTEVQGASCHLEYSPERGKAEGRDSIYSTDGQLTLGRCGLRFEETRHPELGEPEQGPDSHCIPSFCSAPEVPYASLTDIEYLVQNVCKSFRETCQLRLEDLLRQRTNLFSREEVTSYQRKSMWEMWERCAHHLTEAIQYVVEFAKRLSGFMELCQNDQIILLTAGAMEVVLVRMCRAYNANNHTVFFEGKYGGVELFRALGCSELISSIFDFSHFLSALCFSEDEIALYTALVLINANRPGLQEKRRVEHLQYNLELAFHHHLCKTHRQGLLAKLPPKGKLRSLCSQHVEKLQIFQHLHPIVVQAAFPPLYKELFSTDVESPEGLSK
#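 Stably transfected Drosophila Schneider cells are the test system, with ROR gamma fused to Gal4 and luciferase under UAS control; luminescence is read after 20 hr of 700 uM copper sulfate induction at ambient temperature.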
# Sfp PPTase inh: Sfp phosphopantetheinyl transferase inhibition; AID 1490; Q9F4F7; actives 3.5% (n = 310,000); Potency, µM, most hits filed as inhibitors; Biochemical Sfp PPTase activity, qHTS;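 further: the enzyme is Sfp with the accession as filed and its product quenches rhodamine fluorescence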
#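 Reaction rates are the 30-min fluorescence difference (ex 525, em 598 nm) in wells containing 15 nM Sfp, 5 uM rhodamine-CoA and 12.5 uM BHQ-2-YbbR at pH 7.6 with 10 mM MgCl2.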
# ClpP validation: inhibits B. subtilis ClpP protease, hit validation. Potency, µM (highest dose often 57.5 µM), usual class: inhibitors. actives 40% (n = 470). shares compounds with ClpP mod. AID 743245. purified B. subtilis ClpP, FRET-FV substrate cleavage, 20 min; further: nearly all actives have a fitted effect of over 70% in size
# Numbers stand for hits; - = inactive; ? = inconclusive; . = no result shown; [ ] = dose if it differs, or a comment. In the library only some 8.1% were active in any assay of this set; here they are far more common. Unless noted, the call rests on the fitted dose curve; in most records, active means well fitted curve in the direction sought with a large enough effect; inconclusive means small, poorly fitted or top-dose-only effect, or another doubt; inactive means no such curve, though single readings can be large; an effect the other way counts as inactive or inconclusive.
SMILES,Epigenetic reg,PINK1 expr mod,Gal4-VP16 FLuc,ClpP mod,RORgamma inh,Sfp PPTase inh,ClpP validation
CCOC(=O)c1c(C)c(C(=O)NCc2ccc(Cl)cc2)c(C)n1C,-,-,.,-,.,.,.
Cc1ccc(OCCSc2nc3ccccc3n2CC(=O)N2CCCCC2)cc1C,-,-,.,-,.,.,.
CCc1ccc(NC(=O)c2c(Cl)nc(C)c(Cl)c2C)cc1,-,-,-,-,-,-,-
O=C(CCn1nnc2ccccc21)N1CCN(c2ccccc2)CC1,-,-,-,-,-,-,-
Cc1cccc(OCC(=O)Nc2nc(-c3ccncc3)cs2)c1,.,-,.,-,.,.,.
O=C(Nc1ccc(F)cc1)c1sc2cc(C(F)(F)F)cnc2c1-c1cccs1,-,-,-,-,-,-,-
COc1ccc2nc(NC(=O)c3ccc(-n4nc(C)cc4C)cc3)sc2c1,-,-,-,-,-,-,27µM
COc1ccccc1CNC(=O)c1ccc(Nc2nc3ccccc3n3nnnc23)cc1,?,?,.,-,.,.,15µM
CCN1CCN(CCCNC(=O)Cn2nc(C)n3c(cc4cc(C)ccc43)c2=O)CC1,-,-,.,?,.,.,?
CCCNC(=O)Cn1c(=O)/c(=C/c2ccc(-c3cccc([N+](=O)[O-])c3)o2)s/c1=C\C(=O)C(C)(C)C,.,?,.,-,.,.,.
CCc1cccc(Nc2nn3c(=O)c4ccccc4nc3s2)c1,.,.,.,.,.,.,-
CC(=O)Nc1ccc(NS(=O)(=O)c2ccc(-c3cnc(C4CC4)o3)cc2)cc1,.,-,-,-,-,-,.
COCCn1c(C)cc(O)c(C(c2ccccc2)N2CCN(C)CC2)c1=O (stereo not drawn),-,-,.,-,.,.,.
O=C(CSc1ccc(-c2ccco2)nn1)NCc1ccc(F)cc1,-,-,-,-,-,?,.
CCOC(=O)C1CCCN(CC(=O)Nc2c(F)c(F)c(F)c(F)c2F)C1 (stereo not drawn),-,-,-,-,-,-,.
Cc1ccc(-c2nnc(-c3ccc(NC(=O)Cc4cccs4)cc3)o2)cc1,-,?,-,3.55µM,-,-,?
Fc1ccc(-c2cc3nc(-c4ccccc4)cc(N4CCOCC4)n3n2)cc1,-,-,-,3.5µM,-,?,34µM
FC(F)(F)c1cc(-c2ccc(Cl)cc2)nc2ncnn12,-,-,-,2.8µM,-,-,17µM
Cc1c(C(=O)N2CCN(c3ncccn3)CC2)oc2c(Cl)cccc12,.,-,.,3.2µM,.,.,-
CC(=NNc1ccc2ccccc2n1)c1ccccc1O,.,-,.,-,.,.,.
CN(C)CCNC(=O)c1ccc(-n2c(-c3ccccc3)cc3c2CCCC3)cc1,-,-,.,-,.,.,.
CCN1CCC(N(Cc2cccc(OC)c2)C(=O)Nc2cccc(C(F)(F)F)c2)CC1,-,-,.,-,.,.,.
O=C(CC1N=C2c3ccccc3N=C(SCc3ccccc3Cl)N2C1=O)NCc1cccs1 (stereo not drawn),-,-,.,-,.,.,.
CNC(=O)c1cc(S(=O)(=O)N2CC(C)OC(C)C2)ccc1N1CCOCC1 (stereo not drawn),.,-,.,-,.,-,-
Cc1ccn2c(Nc3ccc4c(c3)OCO4)c(-c3ccc(Cl)cc3)nc2c1,-,-,.,4µM,.,.,-
SMILES,Epigenetic reg,PINK1 expr mod,Gal4-VP16 FLuc,ClpP mod,RORgamma inh,Sfp PPTase inh,ClpP validation
CCCc1cc(=O)oc2cc(C)cc(OCc3nn[nH]n3)c12,-,-,-,8.9µM,-,-,34µM
O=S(=O)(Cc1cc(NCc2ccccc2)nc(-c2ccncc2)n1)c1ccccc1,-,-,-,.,-,-,.
O=C(Nc1ccc(-c2cn3ccccc3n2)cc1)c1ccc(Cl)cc1,-,-,-,-,-,-,-
COc1ccc(C(=O)Nc2ccccc2-c2nnn(CC(=O)NCc3ccco3)n2)cc1,-,-,?,-,-,-,?
CCOc1ccccc1NC(=O)c1cc2ccccc2o1,.,-,.,-,.,.,-
Cc1cccc(NC(=O)c2oc3ccccc3c2NC(=O)Cc2coc3cc(C)cc(C)c23)c1,-,-,.,-,.,.,.
CSc1nsc(SCC(=O)Nc2ccc(Br)cn2)n1,-,-,-,-,-,?,-
Cc1cccc(CC(=O)NCc2nc3cccnc3n2Cc2ccc(F)cc2)c1,-,-,.,-,.,.,.
CN(C)CCOC1c2ccccc2CCc2ccc3ccccc3c21 (stereo not drawn),.,-,.,-,.,.,-
CCN(CC(=O)Nc1c(F)cccc1F)C(=O)c1ccc(C2SCCS2)cc1,.,-,.,-,.,.,-
O=C(CBr)c1ccc(Oc2ccc(C(=O)C[n+]3ccccc3Cl)cc2)cc1,.,-,.,-,.,.,.
Cc1ccc(Cn2ccc(NC(=O)c3nn(C)cc3Cl)n2)cc1,-,-,-,-,-,-,-
Cc1ccccc1NC(=S)c1nc2ccccc2[nH]1,-,-,?,-,?,-,.
CCOc1ccc(CC(=O)NCc2ccc3c(c2)CCN3C(=O)c2ccccc2)cc1OCC,-,-,.,-,.,.,.
CC(NC(=O)c1cc(-c2ccc3c(c2)OCO3)nc2ccccc12)C(C)(C)C (stereo not drawn),-,-,?,-,-,-,24.3µM
COc1ccc(C(=O)n2cc(C(=O)c3cc(C)ccc3O)cn2)cc1OC,-,-,?,-,-,-,-
Cc1cccc(-c2cc3nc(-c4ccccc4)cc(N4CCC5(CC4)OCCO5)n3n2)c1,-,-,-,3.2µM,?,-,24µM
Oc1cccc(NC(=S)N=Nc2c(O)[nH]c3ccc(Br)cc23)c1,-,-,-,.,-,-,.
Cc1cc(C)c2c(CC(=O)Nc3c(C(=O)Nc4ccc(Cl)cc4)oc4ccccc34)coc2c1,-,-,.,7.94µM,.,.,-
COc1ccc(NCc2cc3cc4c(cc3n(CC(=O)Nc3ccc(C)c(C)c3)c2=O)OCO4)cc1,-,?,.,-,.,.,?
CC1(C)Cc2nc3oc4c(NCc5ccccc5)ncnc4c3cc2CO1,-,-,-,2.8µM,?,-,9.7µM
COc1cccc(CNC(=O)c2cc(-c3cccs3)nc3ccccc23)c1,-,-,.,-,.,.,.
CCc1cc2c(cc3c(=O)n(CC(=O)NC4CCCCC4)nc(CC)n32)s1,-,-,.,-,.,.,.
CCOCc1ccccc1Nc1ncnc2onc(-c3ccc(Cl)cc3)c12,-,-,.,-,.,.,.
CNC(=O)c1ccc(-c2ccccc2)s1,-,-,-,3.5µM,-,-,27µM
CCCC1NC(=S)N(C2CCCCC2)C1=O (stereo not drawn),-,-,?,-,-[10 µM],-,.

# Assay outcomes deposited in PubChem BioAssay by National Center for Advancing Translational Sciences (NCATS).
